Results: PubChem BioAssay (Tox21)
Results filed as inconclusive are left out. Entries that show only a call come without a potency. The source made the active and inactive calls. Unless noted, calls follow the shape of the dose curve; as a rule, active = well fitted curve in the direction sought with a large enough effect in the repeat runs; inconclusive = weak or mixed curves; inactive = no such curve, though single readings can be large; an effect the other way counts as inactive or inconclusive.

Experiments:
[1] = qHTS assay to identify small molecule agonists of the vitamin D receptor (VDR) signaling pathway - cell viability counter screen (AID 743224); also: series mostly up to about 63 µM; nearly all actives have a fitted effect of over 50% in size
How it was run: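 Counter screen run in the same wells as the VDR-bla reporter assay: CellTiter-Glo luminescence, 30 min at room temperature, after 16 h compound treatment at 37C of cells pre-plated for 4 h.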

[2] = qHTS assay to identify small molecule antagonists of the vitamin D receptor (VDR) signaling pathway - cell viability counter screen (AID 743225); also: nearly all actives have a fitted effect of over 50% in size
How it was run: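 Parallel cytotoxicity test: VDR-UAS-bla HEK 293T, 3 nM (final) 1-alpha,25-dihydroxyvitamin D3 with test compound, 16 h, 37C. Endpoint is CellTiter-Glo luminescence in the same wells.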

[3] = qHTS assay to identify small molecule agonists of the NFkB signaling pathway (AID 1159509; active = well fitted curve in the direction sought with a large enough effect in the signal ratio in the repeat runs, not every such curve was filed as active; the % refers to the signal ratio; also: series mostly up to about 61 µM)
How it was run: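 Beta-lactamase reporter assay run in quantitative high-throughput format on an NF-kB-responsive ME-180 line, with 5 hr compound treatment and a FRET-based blue/green fluorescence readout.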

[4] = qHTS assay to identify small molecule agonists of the NFkB signaling pathway - cell viability counter screen (AID 1159515; calls by dose curve; also: series mostly up to about 61 µM; nearly all actives have a fitted effect of over 55% in size)
How it was run: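 Read by CellTiter-Glo luminescence (30 min, room temperature) in the wells also used for the beta-lactamase FRET read. ME-180 NFkB-bla cells at 2,000 per well were plated overnight, then exposed to compound for 5 hr at 37 C.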

[5] = qHTS assay to identify small molecule agonists of the endoplasmic reticulum stress response signaling pathway (AID 1159516; active = well fitted activation curve with a large enough effect in the signal ratio in the repeat runs, not every such curve was filed as active; the % refers to the signal ratio)
How it was run: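 Ratiometric FRET readout (405 nm excitation; 460 and 530 nm emission) of a beta-lactamase gene driven by the ER stress response element, after 2 hr substrate loading. HeLa ESRE-bla cells were seeded overnight and treated with compounds for only 5 hr at 37 C.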

[6] = qHTS assay to identify small molecule agonists of the endoplasmic reticulum stress response signaling pathway - cell viability counter screen (AID 1159517; calls by dose curve; also: series mostly up to about 61 µM; nearly all actives have a fitted effect of over 50% in size)
How it was run: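 Steps: seed 1,500 ESRE-bla HeLa cells per well; incubate overnight at 37 C, 5% CO2; add compounds in DMSO for 5 hr; run FRET substrate 2 hr RT; add CellTiter-Glo, wait 30 min, read luminescence.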

[7] = qHTS assay to identify small molecule antagonists of the retinoid-related orphan receptor gamma (ROR-gamma) signaling pathway - cell viability counter screen (AID 1159520); also: nearly all actives have a fitted effect of over 50% in size; also: potency is read from the fitted curve at half-maximal effect
How it was run: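 Tet-on ROR gamma CHO cells were given compounds for 2 hr, then doxycycline hyclate at 1 uM final, and incubated 16 hr at 37 C. Viability was measured as ATP content by CellTiter-Glo luminescence.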

[8] = target: Nuclear receptor ROR-gamma (Homo sapiens) (UniProt P51449); test: qHTS assay to identify small molecule antagonists of the retinoid-related orphan receptor gamma (ROR-gamma) signaling pathway (AID 1159521; also: nearly all actives have a fitted effect of over 50% in size; also: potency is read from the fitted curve at half-maximal effect)
How it was run: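 Decreased RORE-driven luciferase luminescence indicates antagonism. Tet-on RORγ CHO cells received compound, then 1 uM final doxycycline 2 h later; signal read after 16 h incubation.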

[9] = qHTS assay to identify small molecule agonists of the AP-1 signaling pathway (AID 1159526; calls by dose curve)
[10] = target: Retinoic acid receptor RXR-alpha (Homo sapiens) (UniProt P19793); test: qHTS assay to identify small molecule agonists of the RXR signaling pathway (AID 1159527; calls by dose curve; also: nearly all actives have a fitted effect of over 35% in size)
How it was run: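 16 hr incubation of compound-treated RXR-alpha-UAS-bla HEK 293T cells (2% charcoal-stripped FBS, 37 C) preceded a 2 hr room-temperature LiveBLAzer FRET substrate step and blue/green fluorescence measurement.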

[11] = qHTS assay to identify small molecule agonists of the RXR signaling pathway - cell viability counter screen (AID 1159529); also: nearly all actives have a fitted effect of over 50% in size; also: potency is read from the fitted curve at half-maximal effect
How it was run: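 In this parallel viability measure, GeneBLAzer RXR-alpha HEK 293T cells (2% charcoal-stripped FBS) were given a 5 hr preincubation, treated with compounds 16 hr at 37 C, and read by CellTiter-Glo luminescence.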

[12] = qHTS assay to identify small molecule antagonists of the retinoid acid receptor (RAR) signaling pathway - cell viability counter screen (AID 1159551); also: nearly all actives have a fitted effect of over 35% in size
How it was run: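 Cytotoxicity counter screen: ATP content quantified by CellTiter-Glo luminescence in C3RL4 cells treated 6 hr at 37 C with compound and retinol (1 uM final). Cells plated at 1,000/well and cultured overnight before dosing.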

[13] = qHTS assay to identify small molecule antagonists of the retinoic acid receptor (RAR) signaling pathway (AID 1159552; also: nearly all actives have a fitted effect of over 50% in size; also: potency is read from the fitted curve at half-maximal effect)
How it was run: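 C3RL4 RARE-luc cells, overnight plating; retinol 1 uM final added right after compound; 6 hr 37 C; luciferase read at 30 min RT.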

[14] = qHTS assay to identify small molecule agonists of the retinoic acid receptor (RAR) signaling pathway (AID 1159553)
How it was run: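 Luminescence was measured 30 min after luciferase reagent addition at room temperature. Before that, C3RL4 reporter cells (1,000 per well, plated overnight) were treated with compound for 6 hr at 37 C and 5% CO2.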

[15] = qHTS assay to identify small molecule agonists of the AP-1 signaling pathway - cell viability counter screen (AID 1159525; calls by dose curve; also: nearly all actives have a fitted effect of over 55% in size; also: potency is read from the fitted curve at half-maximal effect)
How it was run: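 Same-well cytotoxicity counter screen of the Tox21 10K library in ME-180 cells. The readout is ATP-dependent luminescence after 5 h compound treatment. Data are normalised to DMSO and tetra n-octyl ammonium bromide controls.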

[16] = qHTS assay to identify small molecule antagonists of the estrogen related receptor (ERR) signaling pathway - cell viability counter screen (AID 1224818);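 also: series mostly up to about 46 µM; viability measured after 17.5 h of compound exposure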
How it was run: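 Cytotoxicity counter screen: fluorescence from CellTiter-Fluor, added after 17.5 h compound exposure at 37 C and read 30 min later. ERR cell line seeded at 2,000 cells/well, preincubated 6 h before dosing.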

[17] = qHTS assay to identify small molecule antagonists of the estrogen related receptor signaling pathway with the pleiotropic PPARgamma coactivator (PGC) cell viability counter screen (AID 1224822; also: series mostly up to about 46 µM)
How it was run: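 Viability counter-screen read by fluorescence intensity after 30 min with CellTiter-Fluor at 37 C; PGC/ERR reporter cells were exposed to compounds for 17.5 h at 37 C following a 6 h preincubation.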

Sequence of Retinoic acid receptor RXR-alpha (Homo sapiens) (P19793 whole entry, looked up): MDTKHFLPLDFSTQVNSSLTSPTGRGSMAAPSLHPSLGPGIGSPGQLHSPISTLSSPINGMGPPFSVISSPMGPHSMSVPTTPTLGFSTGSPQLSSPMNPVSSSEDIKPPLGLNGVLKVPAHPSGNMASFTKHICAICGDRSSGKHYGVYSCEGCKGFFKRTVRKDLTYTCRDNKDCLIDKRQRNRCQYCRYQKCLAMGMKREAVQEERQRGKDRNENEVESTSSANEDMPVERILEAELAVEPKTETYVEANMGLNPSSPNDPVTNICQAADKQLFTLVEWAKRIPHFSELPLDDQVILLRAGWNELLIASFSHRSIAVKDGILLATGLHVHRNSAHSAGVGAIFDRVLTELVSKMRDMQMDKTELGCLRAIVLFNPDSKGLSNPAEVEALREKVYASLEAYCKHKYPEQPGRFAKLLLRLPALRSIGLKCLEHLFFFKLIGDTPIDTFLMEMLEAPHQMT

Compound | Potency [1] | outcome [2] | outcome [3] | outcome [4] | outcome [5] | Potency [6] | Potency [7] | Potency [8] | outcome [9] | Potency [10] | Potency [11] | Potency [12] | Potency [13] | Potency [14] | Potency [15] | outcome [16] | outcome [17]
c1cc2c(c(N3CCNCC3)c1)OCCO2 | inactive | inactive | inactive | inactive | inactive | inactive | inactive | inactive | inactive | inactive | inactive | inactive | inactive | inactive | – | – | –
CC(CC(C#N)(c1ccccc1)c1ccccc1)N(C)C (stereo not drawn) | inactive | – | inactive | inactive | inactive | inactive | inactive | inactive | – | inactive | inactive | inactive | – | – | inactive | – | –
N#CC(CCc1ccc(Cl)cc1)(Cn1cncn1)c1ccccc1 (stereo not drawn) | inactive | – | inactive | inactive | inactive | inactive | 54.5 µM (active) | 27.3 µM (active) | – | – | 24.5 µM (active) | – | 61.1 µM (active) | inactive | 54.9 µM (active) | – | –
CC(C=O)Cc1ccc2c(c1)OCO2 (stereo not drawn) | inactive | – | inactive | inactive | inactive | inactive | inactive | inactive | – | inactive | inactive | inactive | – | inactive | inactive | – | –
O=C1OC(CCN2CCCCC2)OC1(c1ccccc1)c1ccccc1 (stereo not drawn) | inactive | – | inactive | inactive | inactive | inactive | inactive | inactive | – | inactive | inactive | inactive | 26.6 µM (active) | – | inactive | – | –
O=C1OC(c2ccc(O)c(S(=O)(=O)O)c2)(c2ccc(O)c(S(=O)(=O)O)c2)c2c(Br)c(Br)c(Br)c(Br)c21 | inactive | inactive | inactive | inactive | inactive | inactive | inactive | inactive | – | inactive | – | – | inactive | inactive | inactive | – | –
CCCSP(=S)(OCC)Oc1ccc(Cl)cc1Cl (stereo not drawn) | – | inactive | inactive | inactive | inactive | inactive | inactive | inactive | – | – | – | inactive | – | inactive | inactive | – | –
Oc1c(Cl)cccc1Cl | inactive | inactive | inactive | inactive | inactive | inactive | inactive | – | inactive | inactive | inactive | inactive | inactive | – | inactive | – | –
CCCCOC(=O)c1ccccc1C(=O)O | inactive | – | inactive | inactive | inactive | inactive | inactive | inactive | inactive | – | inactive | inactive | inactive | inactive | – | – | –
CCC(Cl)[N+](=O)[O-] (stereo not drawn) | inactive | inactive | inactive | inactive | inactive | inactive | inactive | inactive | inactive | inactive | – | inactive | – | – | – | – | –
CC(=O)Nc1cc([As](=O)(O)O)ccc1O | inactive | – | inactive | inactive | inactive | inactive | inactive | inactive | inactive | – | inactive | – | inactive | inactive | – | – | –
COC(=O)C1=CCCN(C)C1 | inactive | inactive | inactive | inactive | inactive | inactive | inactive | inactive | – | inactive | – | – | – | – | – | inactive | inactive
COC(=O)c1ccccc1S(=O)(=O)NC(=O)N(C)c1nc(C)nc(OC)n1 | inactive | – | inactive | inactive | inactive | inactive | inactive | – | inactive | inactive | inactive | inactive | – | inactive | inactive | – | –
CC(C)CP(=S)(S)CC(C)C | – | inactive | inactive | inactive | inactive | inactive | inactive | 24.3 µM (active) | – | – | – | inactive | – | inactive | – | – | –
CCN(CC)C(C)C(=O)c1ccccc1 (stereo not drawn) | inactive | inactive | inactive | inactive | inactive | inactive | inactive | – | inactive | inactive | inactive | inactive | inactive | inactive | inactive | – | –
ClCC(Cl)Cl | inactive | inactive | inactive | inactive | inactive | inactive | inactive | inactive | inactive | inactive | inactive | inactive | – | – | – | – | –
N#CCCC#N | inactive | inactive | inactive | inactive | inactive | inactive | inactive | inactive | inactive | inactive | – | inactive | – | – | – | – | –
C#CCN1C(=O)COc2cc(F)c(N3C(=O)C4=C(CCCC4)C3=O)cc21 | inactive | inactive | inactive | inactive | inactive | inactive | inactive | – | inactive | inactive | inactive | inactive | inactive | inactive | inactive | – | –
CSc1ccc(C(=O)C(C)(C)N2CCOCC2)cc1 | inactive | inactive | inactive | inactive | inactive | inactive | inactive | – | inactive | inactive | inactive | inactive | inactive | inactive | inactive | – | –
Nc1c(Br)cc([N+](=O)[O-])cc1[N+](=O)[O-] | inactive | inactive | inactive | inactive | inactive | inactive | inactive | inactive | inactive | inactive | inactive | – | inactive | inactive | – | – | –
ClC(Cl)Br | inactive | inactive | inactive | inactive | inactive | inactive | inactive | – | inactive | inactive | inactive | inactive | inactive | inactive | inactive | – | –
COc1cc(C[C@@H](C)N)c(OC)cc1C | inactive | inactive | inactive | inactive | inactive | inactive | inactive | inactive | inactive | – | – | inactive | – | – | – | – | –
